This note sets out measurements from PubChem BioAssay (NCATS).

Results filed as inconclusive are left out. Where a call stands in place of a potency, no number is given. Calls of active or inactive are those of the source. Calls follow the shape of the dose curve; as a rule, active = well fitted inhibition curve with a large enough effect; inconclusive = small, poorly fitted or top-dose-only effect; inactive = flat fitted curve, though single readings scatter.
Potency is read from the fitted curve at half-maximal effect.

This assay relates to MCC-26. In words: qHTS assay to identify novel small-molecules to repurpose for Merkel cell carcinoma treatment (AID 1296009). Also: nearly all actives have a fitted effect of over 60% in size. To be noted: MCC and control cell lines, CellTiter-Glo viability, 72 h; series mostly up to 46 µM. The source says: MCC is a rare and aggressive neuroendocrine skin cancer with limited treatment options. Approximately 80% of MCCs have the Merkel cell polyomavirus (MCPyV) DNA integrated into the host genome (virus-positive: VP-MCC) and viral oncogenes drive oncogenesis. The remaining MCCs are virus-negative (VN-MCC) and are caused by UV mutagenesis. To identify novel treatments for VP-MCC and/or VN-MCC we screened three VP-MCC cell lines (WAGA, MKL-1, MKL-2), three VN-MCC cell lines (MCC-13, MCC-26, UISO), and four immortalized, non-transformed control cell lines (HaCaT, HEK293T, CRL7250, NIH-3T3) against ~2,400 compounds in the NCGC Pharmaceutical Collection (NPC) and ~1,900 compounds in the Mechanism Interrogation PlatE (MiPE). Using cell viability as a readout (CellTiter-Glo assay) we found both overlapping and distinct drugs that can be repurposed for the treatment of VP-MCC and VN-MCC.
A high-throughput screen was conducted in 1536-well white flat bottom plates (Corning) on a Kalypsys robotic system. Cell lines WAGA, MKL-1, MKL-2, MCC-13, MCC-26, UISO, HaCaT, HEK293T, CRL7250, and NIH-3T3 were screened against 2 small molecule annotated drug libraries NPC and MIPE in dose response (8 and 11 pt. respectively) measuring cell viability after 72 hours of incubation. […] A 1,536 pintool (Kalypsys) was used to transfer 23 nL of compound in DMSO to the 1,536-well assay plates. After 72 hr incubation at 37 degree celsius, 2.5 uL of CellTiter-Glo (Promega) was dispensed into each well using a BiorapTR. Plates were incubated at room temperature for 10 min, transferred to a ViewLux (PerkinElmer) and the luminescence was recorded using an exposure time of 2 seconds. Relative luminescence units (RLUs) were normalized to in-plate controls (no cells as a positive (cytotoxicity) control, DMSO as negative control) and the normalized data was processed using NCATS in-house software.
A general note: In qHTS, concentration-response curves come from the screen itself.
On to `Cc1ccc(-c2ncc(Cl)cc2-c2ccc(S(C)(=O)=O)cc2)cn1`, for which the Potency entry was “inactive”.

`CCc1oc2ccccc2c1C(=O)c1cc(I)c(O)c(I)c1`: the Potency entry is “inactive”.

On to `O=C(NC1CCN(CCc2c[nH]c3ccccc23)CC1)c1ccccc1`, for which the Potency entry is “inactive”.

`OCc1ccccn1`: the Potency result was “inactive”.

As for `OC(C#CCN1CCCC1)(c1ccccc1)c1ccccc1`, the Potency entry is “inactive”.

Take `C[C@@H](O)[C@H]1C(=O)N2C(C(=O)O)=C([C@H]3CCCO3)S[C@H]12`: the Potency entry was “inactive”.

On to `CO[C@H]1C=CO[C@@]2(C)Oc3c(C)c(O)c4c(O)c(c(/C=N/N5CCN(C)CC5)c(O)c4c3C2=O)NC(=O)/C(C)=C\C=C[C@H](C)[C@H](O)[C@@H](C)[C@@H](O)[C@@H](C)[C@H](OC(C)=O)[C@@H]1C`, for which the Potency entry is “inactive”.

In the case of `N#CCC(=O)NN`, the Potency result was “inactive”.

Regarding `CN1CCN(CCC(=O)N2c3ccccc3Sc3ccc(C(F)(F)F)cc32)CC1`, the Potency entry is “inactive”.

Take `CCOc1ccccc1OCCN[C@H](C)Cc1ccc(OC)c(S(N)(=O)=O)c1`: the Potency result was “inactive”.

On to `CCCCCCCCOc1ccc(C(=O)c2ccccc2)c(O)c1`, for which the Potency entry is “inactive”.

In the case of `CC(C)[C@@H]1CC[C@@H](C)CC1=O`, the Potency result was “inactive”.

On to `Cn1c(=O)c2[nH]c(Br)nc2n(C)c1=O`, for which the Potency entry is “inactive”.

As to `CCN(CC)CCOC(=O)C(Cc1cccc2ccccc12)CC1CCCO1` (stereo not given), the Potency result was “inactive”.

`CCCN(CCc1cccs1)[C@H]1CCc2c(O)cccc2C1`: the Potency result is “inactive”.

For `NCCNc1cccc2ccccc12`, the Potency entry is “inactive”.

For the molecule `OC[C@H]1O[C@@H]2O[C@H]3[C@H](O)[C@@H](O)[C@@H](O[C@H]4[C@H](O)[C@@H](O)[C@@H](O[C@H]5[C@H](O)[C@@H](O)[C@@H](O[C@H]6[C@H](O)[C@@H](O)[C@@H](O[C@H]7[C@H](O)[C@@H](O)[C@@H](O[C@H]8[C@H](O)[C@@H](O)[C@@H](O[C@H]1[C@H](O)[C@H]2O)O[C@@H]8CO)O[C@@H]7CO)O[C@@H]6CO)O[C@@H]5CO)O[C@@H]4CO)O[C@@H]3CO`, the Potency entry was “inactive”.

As for `CCNC(=O)NCc1cccc(Cl)c1`, the Potency entry was “inactive”.

In the case of `C[N+]12CCC(CC1)C(OC(=O)C(O)(c1ccccc1)c1ccccc1)C2` (stereo not given), the Potency entry was “inactive”.

Turning to `C#C[C@]1(O)CC[C@H]2[C@@H]3CCc4cc(OC)ccc4[C@H]3CC[C@@]21C`, the Potency entry is “inactive”.

For `C=CCN1CCc2nc(N)sc2CC1`, the Potency result is “inactive”.

With `C[C@H]1[C@H]2CC[C@H]3[C@@H]4CC=C5C[C@@H](N(C)C)CC[C@]5(C)[C@H]4CC[C@]23CN1C`, the Potency result is “inactive”.

As to `O=[N+]([O-])c1cccc(S(=O)(=O)NCCNS(=O)(=O)c2cccc([N+](=O)[O-])c2)c1`, the Potency entry was “inactive”.

Regarding `NS(=O)(=O)c1cc(C(=O)O)cc(N2CCCC2)c1Oc1ccccc1`, the Potency result was “inactive”.

For `Nc1ccc(S(=O)(=O)Nc2cnc3ccccc3n2)cc1`, the Potency result was “inactive”.

As for `CCNC(=O)/C=C/c1cccc(Br)c1`, the Potency entry is “inactive”.

Turning to `O=C(O)CCNC(=O)c1ccccc1`, the Potency entry was “inactive”.

`Clc1cccc(C(c2ccc3nc[nH]c3c2)n2ccnc2)c1` (stereo not given): the Potency result is “inactive”.

On to `CCCCc1cc2ccccc2c(OCCN(C)C)n1`, for which the Potency entry is “inactive”.

As to `CCCCCN=C(N)N/N=C/c1c[nH]c2ccc(OC)cc12`, the Potency is 23.7 µM (active).

As for `O=C(CCCN1CC=C(n2c(=O)[nH]c3ccccc32)CC1)c1ccc(F)cc1`, the Potency result was “inactive”.

`CN1CCN(C2=Nc3cc(F)ccc3Cc3ccccc32)CC1`: the Potency entry was “inactive”.

Regarding `Oc1ccccc1C=NCc1ccccc1`, the Potency result was “inactive”.

Take `CC(=O)OCC1=C(C(=O)O)N2C(=O)[C@@H](NC(=O)CSc3ccncc3)[C@H]2SC1`: the Potency entry was “inactive”.

Turning to `CCC1NC(=O)c2cc(S(N)(=O)=O)c(Cl)cc2N1` (stereo not given), the Potency entry is “inactive”.

Regarding `CCN1/C(=C/C=C/c2sc3ccccc3[n+]2CC)Sc2ccccc21`, the Potency is 5.8 µM (active).

Consider `Cc1nc(-c2ccc(Cl)cc2)oc1COC(C)(C)C(=O)O`, for which the Potency entry is “inactive”.

On to `O=C(O)c1ccc(S(=O)(=O)N(Cl)Cl)cc1`, for which the Potency result is “inactive”.

`C=C[C@H]1CN2CC[C@H]1C[C@H]2[C@H](O)c1ccnc2ccc(OC)cc12`: the Potency result is “inactive”.

In the case of `O=C1OC(CN2CCOCC2)CN1/N=C/c1ccc([N+](=O)[O-])o1` (stereo not given), the Potency result is “inactive”.
